Lassa entry: inhibitors of Lassa virus binding or entry into cells | Potency, µM (doses to about 49.2 µM), without a hit: at the highest dose activity change, negative = inhibition, actives largely listed as inhibitors | Lassa virus pseudotyped entry inhibition, cell-based qHTS | AID 720533 | hit rate 4.1% among 18,000
Marburg entry: inhibitors of Marburg virus binding or entry into cells | Potency, µM (series often up to 49.2 µM), for the others: at the top dose activity change, negative = inhibition, most hits filed as inhibitors | hit rate 6.5% among 18,000 | AID 720532 | Marburg virus pseudotype entry/binding inhibition, cell-based
* hit, by the source's call; ? = inconclusive; . = no result given; ! = not confirmed by another sample; [ ] = remark or other dose. Shown are actives, neighbours in structure and some others; about 8% of the full set was active somewhere. The call rests on the fitted dose curve; tested in HEK293 cells. On the % scale 0 is the no-effect control and ±100 the full control effect; potency means the concentration at half of the fitted maximal effect.

SMILES	Lassa entry	Marburg entry
COc1cc2c(cc1Nc1nc(Nc3ccsc3C(N)=O)c3cc[nH]c3n1)N(C(=O)CN(C)C)CCC2	.	1.6µM*
COCc1ccc(CN2CCOc3c(O)cc(-c4cc(C)c5ccc(F)cc5n4)cc3C2)o1	?	0%
CCCCC/C=C\C/C=C\C/C=C\C/C=C\CCCCCC(=O)NC(C)C(=O)O (configuration not stated)	-13%	-21%
CC(C)NC[C@H](O)COc1cccc2ccccc12	-7%	16µM*!
COc1cc(=O)n2c(c1C(=O)N(C)Cc1ccsc1)CCN(Cc1c(C)nn(C)c1Cl)CC2	-4%	-12%
Cc1cc(N)c2ccccc2[n+]1CCCCCCCCCC[n+]1c(C)cc(N)c2ccccc21	28µM*	?
Nc1ncnc2c1nc(N1CCCCC1)n2[C@@H]1O[C@@H]2COP(=O)(O)O[C@H]2[C@H]1O	-1%	13%
COC(=O)c1nnc(C(=O)N(C)Cc2ccccc2)c2[nH]c3ccccc3c12	2%	2%
CCCCCCCCCOc1ccc2[nH]cc(CCN)c2c1	35µM*!	10µM*
CCCCCCCc1cc2ccccc2c(=O)o1	8%	-7%
CC[C@H](C)[C@@H]1O[C@]2(CC[C@@H]1C)C[C@H]1C[C@H](CC=C(C)[C@@H](O[C@@H]3C[C@H](OC)[C@H](O[C@@H]4C[C@H](OC)[C@H](O)[C@H](C)O4)[C@H](C)O3)[C@@H](C)C=CC=C3CO[C@@H]4[C@@H](O)C(C)=C[C@@H](C(=O)O1)[C@]34O)O2	-17%[17.8 µM]	?
NC(=O)C[C@@H](N)C(=O)O	7%	11%
COC(=O)C1=C(C)NC(C)=C(C(=O)OCCN2CCN(C(c3ccccc3)c3ccccc3)CC2)C1c1cccc([N+](=O)[O-])c1 (configuration not stated)	22µM*	13µM*
COc1ccc(-c2cc(C(=O)O)no2)cc1	3%	20%
CCOC(=O)C1=C(N)Oc2ccc(Br)cc2[C@@H]1[C@@H](C#N)C(=O)OCC	20µM*	24%
NP(N)(=O)NC(=O)c1ccc(F)cc1	-3%	-3%
NC(=Nc1ccccc1)NC(=O)c1nc(Cl)c(N)nc1N	12%	?
O=C(Nc1ccc(C(=O)Nc2ccc(C(=O)Nc3ccc(S(=O)(=O)O)c4cc(S(=O)(=O)O)cc(S(=O)(=O)O)c34)cc2)cc1)Nc1ccc(C(=O)Nc2ccc(C(=O)Nc3ccc(S(=O)(=O)O)c4cc(S(=O)(=O)O)cc(S(=O)(=O)O)c34)cc2)cc1	5%	4µM*
N#Cc1cccc(-c2nc(Nc3ccccc3)c3ccccc3n2)c1	-12%	12%
CC(=O)C[C@@H](c1ccccc1)c1c(O)c2ccccc2oc1=O	-2%	-7%
CC(=O)N/N=C/c1ccc([N+](=O)[O-])o1	-6%	26%
NC[C@H]1O[C@H](O[C@H]2[C@H](O)[C@@H](O[C@H]3O[C@H](CO)[C@@H](O)[C@H](N)[C@H]3O)[C@H](N)C[C@@H]2N)[C@H](N)C[C@@H]1O	-6%[17.8 µM]	17%[17.8 µM]
C[C@@H](C1[C@@H](O)CC2C3C=CC4C[C@@H](O)CC[C@]4(C)[C@H]3CC[C@@]21C)[C@@H]1CCCCN1 (some centres not stated)	6%	11µM*
Cc1ccc2c(-c3ccnc(Nc4cccc(C(F)(F)F)c4)n3)c(-c3ccccc3)nn2n1	.	4µM*
Nc1ccc(Cl)cc1	?	-1%[107 µM]
SMILES	Lassa entry	Marburg entry
CN1CCc2c(c3ccccc3n2Cc2ccccc2)C1	?	18µM*
C[C@H](CCC(=O)NCCS(=O)(=O)O)C1CC[C@H]2C3CC[C@@H]4C[C@H](O)CC[C@]4(C)C3C[C@H](O)[C@]12C (some centres not stated)	-6%	10%
COc1cccc([C@@H]2Oc3ccc(Br)cc3C(=O)[C@H]2O)c1	16%	-4%
CN1CCN(c2cc3c(cc2F)c(=O)c(C(=O)O)cn3-c2ccc(F)cc2)CC1	13%	8%
CCC1(C2CCN(Cc3ccccn3)CC2)NC(=O)N(CC2COc3ccccc3O2)C1=O (configuration not stated)	-8%	-1%
COc1ccc(-c2coc3c(OC)c(OC)cc(OC)c3c2=O)cc1	-10%	15%
Nc1ncnc2c1ncn2C1OC(CO)C(O)C1O (configuration not stated)	0%	5%

Bioassay records as filed in PubChem.
